From PubChem
The list is not random: actives were taken first. Their share in the collection is about 8%.
MCF10A rerep = A quantitative high throughput screen for small molecules that induce DNA re-replication in MCF 10a normal breast cells | MCF 10A DNA re-replication, Hoechst nuclear intensity, 48 h | Potency, µM (series often up to 46.1 µM), hits mostly activators | 350,000 tested, 2.9% active; also: nearly all actives have a fitted effect of over 50% in size
KB-V1 MDR tox = qHTS assay for MDR1-selective chemotherapeutics: Primary screen using the drug-selected MDR subline cells KB-V1; KB-V1 MDR cells viability, CellTiter-Glo, 72 h; Potency, µM (doses to about 46.1 µM), most hits filed as cytotoxic; 400,000 tested, 3.4% active; AID 1347076, 2019; also: nearly all actives have a fitted effect of over 60% in size
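qHTS viability screen in drug-selected KB-V1 MDR cells: 72 h compound treatment at 37 degrees C, ATP luminescence end point.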
HT1080-NT tox = qHTS for induction of synthetic lethality in tumor cells producing 2HG: qHTS for the HT-1080-NT fibrosarcoma cell line; HT-1080-NT fibrosarcoma viability, CellTiter-Glo ATP luminescence, 48 h; Potency, µM (highest dose often 46.1 µM), actives largely listed as cytotoxic; 360,000 tested, 1.6% active;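 also: NT is the 2HG producing partner of a matched IDH1 knockdown line; nearly all actives have a fitted effect of over 55% in size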
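Luminescent CellTiter-Glo readout after 48 hours of compound exposure at 37 degrees C defined viability of HT-1080-NT cells. Activity was normalized to DMSO wells and cell-free media wells; concentration-response curves were fitted and assigned curve classes.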
SW480 rerep = A quantitative high throughput screen for small molecules that induce DNA re-replication in SW480 colon adenocarcinoma cells. 340,000 tested, 1.8% active. AID 624297, 2012. Potency, µM (top dose mostly 46.1 µM), most hits filed as activators. SW480 DNA re-replication, Hoechst DNA content imaging, 48 h; also: nearly all actives have a fitted effect of over 55% in size
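Treated cells incubate 48 hr (37 C, 5% CO2), are stained 40 min with Hoechst, and nuclear fluorescence is enumerated; a rise in nuclei with high DNA signal marks re-replication.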
KB-3-1 cytotox = qHTS assay for MDR1-selective chemotherapeutics: Primary screen using the parental adenocarcinoma cell KB-3-1 | KB-3-1 viability, CellTiter-Glo ATP luminescence, 72 h | Potency, µM (top dose mostly 46.1 µM), most hits filed as cytotoxic | 400,000 tested, 1.4% active; also: nearly all actives have a fitted effect of over 60% in size
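Parental KB-3-1 viability, qHTS format: 72 h compound exposure, 37 °C; CellTiter-Glo; media-only wells and DMSO plates as controls; concentration-effect fits on corrected data.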
HT1080 IDH1KD tx = qHTS for induction of synthetic lethality in tumor cells producing 2HG: qHTS for the HT-1080-IDH1KD cell line; HT-1080 IDH1 knockdown viability, ATP luminescence, 48 h; Potency, µM (titrated, usually from 46.1 µM), most hits filed as cytotoxic; 360,000 tested, 2% active
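Assay cells: HT-1080 with IDH1 knockdown, 750 per well, RPMI/5% FBS. Exposure: 48 h at 37 °C following 2 h pre-incubation. Read: CellTiter-Glo luminescence; fitted concentration-response, curve class assigned.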
Numbers stand for hits; – = inactive; ? = inconclusive; · = no result shown; ! = not confirmed by another sample; [ ] = remark or other dose. Calls follow the shape of the dose curve; as a rule, active = well fitted curve in the direction sought with a large enough effect; inconclusive = small, poorly fitted or top-dose-only effect, or another doubt; inactive = no such curve, though single readings can be large; an effect the other way counts as inactive or inconclusive.

SMILES	MCF10A rerep	KB-V1 MDR tox	HT1080-NT tox	SW480 rerep	KB-3-1 cytotox	HT1080 IDH1KD tx
C[C@H](CO)N1C[C@H](C)[C@@H](CN(C)S(=O)(=O)c2cn(C)cn2)OCc2cn(nn2)CCCC1=O	·	?	–	·	–	–
CC(=NNC(=O)c1ccncc1)c1ccccc1O	18µM	–	?	0.58µM	?	?
CCOC(=O)c1[nH]c(C)c(C(=O)Nc2ccccc2F)c1C	7.3µM	3.7µM	?	8.2µM	2.3µM	?
COC(=O)CNC(c1ccccc1Cl)c1cc(Br)ccc1NS(=O)(=O)c1ccc(C)cc1 (configuration not stated)	?	18µM	–	–	?	–
COc1ccc(NC(=O)C2CCCCN2S(=O)(=O)c2ccc(F)cc2)c(OC)c1 (configuration not stated)	–	5.8µM	–	–	–	–
CC(=O)c1cccc(Nc2cc(C)nc3ccc(C)cc23)c1	–	?	18.4µM	–[9.22 µM]	?	?
CC1(C)CC(=O)C(N=Nc2cccc(S(=O)(=O)N3CCOCC3)c2)=C(O)C1	–	–	–	–	–	–
COc1ccc(Cl)cc1NC(=O)CCNC(=O)Cn1ccc2ccccc2c1=O	–	–	–	–	?	–
CCc1cccc(NC(=O)c2ccc(NC(=O)N3CCSc4ncccc43)cc2)c1	·	–	·	·	?	·
CCc1ccc(NC(=O)c2ccc(OC)c([N+](=O)[O-])c2)cc1	–	15µM	–	–	–	–
Cc1ccc(-n2c(-c3cccc(C)c3)n[nH]c2=S)cc1	20.6µM	–	?	?	–	10µM
COc1ccc2c(=O)c(-c3ccccc3C)c(C)oc2c1	–	–	–	–	–	–
O=C(C[C@H]1C(=O)N(CCc2ccccc2)C[C@@H]1Cc1ccccc1)Nc1ccccc1	–	21µM!	–	–	?	–
Cc1ccc(C)c2c1[nH]c1ccc([N+](=O)[O-])cc12	–	8.2µM	–	–	?	?
CN(C)C(=O)COC(=O)c1ccccc1OCC(=O)Nc1ccc(Br)cc1	·	–	·	·	?	·
CCOc1cc(/C=C2/SC(=O)N(CC(=O)N3CCc4ccccc4C3)C2=O)ccc1OCC(=O)O	–	–	–	–	–	–[9.24 µM]
CN(C)c1ccc(N=Nc2ccnc3ccccc23)cc1	·	–	·	·	?	·
Cc1ccc(/C=C2\SC(=S)N(/N=C/c3cc([N+](=O)[O-])ccc3O)C2=O)o1	–	–	–	–	–	–
O=C(Nc1cccc(-c2ccc(F)cc2)c1)C1CCCN(Cc2cccnc2)C1 (configuration not stated)	?	?	?	–	–	18.4µM
CCOC(=O)C1(Cc2cccc(Cl)c2)CCCN(C(=O)c2ccco2)C1 (configuration not stated)	?	–	–	–	–	–
CC(C)(C)OC(=O)N1CCC(NC(=O)c2nc[nH]c2C(=O)NCc2ccccc2)CC1	–	–	–	–	–	–
O=c1c2ccccc2nc(COc2ccccc2)n1/N=C/c1cn[nH]c1-c1ccccc1	?	21µM	–	–	–	–
CCOc1cccc(-c2nnc3sc(-c4cc(OC)c(OC)c(OC)c4)nn23)c1	?	8.2µM	–	?	?	–
CC(=O)Nc1cccc(Oc2ncnc3scc(-c4ccc(C(C)C)cc4)c23)c1	23.1µM	20.6µM	?	?	?	?
CC(C)NC(=O)Cn1c(SCC(=O)N2CCc3ccccc3C2)nc2ccccc21	–	12µM	–	–	–	–
SMILES	MCF10A rerep	KB-V1 MDR tox	HT1080-NT tox	SW480 rerep	KB-3-1 cytotox	HT1080 IDH1KD tx
O=C1c2cccc(NCCNCCO)c2C(=O)c2cccc(NCCNCCO)c21	–	–	?	–	?	8.2µM
CCN(CC)c1ccc(C=C2C(=O)OC(c3ccccc3)OC2=O)cc1 (configuration not stated)	–	–	–	–	–	–
O=C(CSc1nc2ccccc2s1)N1c2ccccc2Sc2ccccc21	?	21µM	–	–	?	–
COc1ccc(COC(=O)C2=C(C)NC(=O)NC2c2cc(OC)ccc2OC)cc1 (configuration not stated)	0.52µM	–	–	–	–	–
O=C(NCc1ccccc1F)C1CCCN(C(=O)N2CCOc3ccccc32)C1 (configuration not stated)	·	–	·	·	–	·
O=S(=O)(Nc1nc2ccccc2nc1N1CCc2ccccc2C1)c1ccc(Cl)cc1	–	15µM	–	?	15µM	–
Cc1ccc(C)c(S(=O)(=O)C(C#N)c2nc3ccccc3nc2N2CC(C)OC(C)C2)c1 (configuration not stated)	?	?	?	?	18.4µM	?
CCOc1ccc(CCNC(=O)CSc2nnnn2C)cc1OCC	–	–	–	–	–	–
O=C(NN=Cc1ccc(O)cc1)C(=O)NN=Cc1ccc(O)cc1	–	–	–	–	–	–
CC(C)(C)OC(=O)N(Cc1ccccc1)Cc1ccccc1OCc1ccc(NC(=O)C2CCC2)cc1	?	?	–	?	–	–
O=C(c1cccc(S(=O)(=O)N2CCOCC2)c1)N1CCN(c2ncccn2)CC1	·	–	–	·	–	–
Cc1nc(Cc2nnc(SCC(=O)N3CCN(c4ccc(F)cc4)CC3)o2)cs1	–	–	–	–	–	–
CCCCN(C)CCCNC(=O)c1cn(C)c2ccc(S(=O)(=O)N(C)C3CCCCC3)cc2c1=O	?	–	–	?	–	–
COc1ccc(/C=C2\SC(=O)N=C2N)cc1OC	–	–	–	–	–	–
CSc1cc2c(s1)c1cnn(Cc3cccc(N)c3)c(=O)c1n2C	·	–	·	·	–	·
CCCCc1c(-c2ccccc2OC)ncn1CCc1ccccc1	·	11.6µM	18.4µM	·	?	20.6µM
CCOc1ccc(CCn2c3c(c(=O)[nH]c2=O)C(NC(=O)c2cccc(F)c2)(C(F)(F)F)C(=O)N3)cc1OCC (configuration not stated)	·	–	·	·	?	·
Brc1ccccc1OCCCCn1cnc2ccccc21	?	?	–	–	5.2µM	?
CCN(Cc1nc2cc(Cl)ccc2c(=O)[nH]1)C(=O)c1ccc(C)c(NC(=O)c2ccco2)c1	?	?	–	–	–	–
COc1ccc(/C=N/N=C2\SC(CC(=O)O)C(=O)N2c2ccccc2)cc1 (configuration not stated)	–	–	–	–	–	–
CC(=O)Nc1ccc(NC(=O)c2csc([C@H]3C[C@H](O)[C@@H](CO)O3)n2)cc1	·	–	–	·	–	?
CCCC(=O)Nc1ccc2c(c1)nc(CN1CCN(C(=O)OCC)CC1)n2CC	7.3µM	–	?	9.2µM	3.3µM	?
O=C(NC(=S)Nc1ccc(F)c([N+](=O)[O-])c1)c1ccccc1F	?	–	–	?	–	–
N#Cc1c(-c2ccco2)cc(C2CC2)nc1SCC(=O)c1ccccc1	?	?	–	–	–	?
